Experimental data from PubChem BioAssay (EPA / NIEHS).
Results filed as inconclusive are left out. Calls of active or inactive are those of the source. How the source made its calls, unless noted: active means hit-call score of the fitted dose curve at least 0.9, where 1 is the maximum; inconclusive means response in the unintended direction; inactive means score below 0.9.

read-out: not listed separately; assay: CEETOX_H295R_MTT_cell_viability: Viability Assessment in the CeeTox HT-H295R MTT Assay (AID 2283718; active means hit-call score of the fitted dose curve at least 0.9, where 1 is the maximum; inactive means score below 0.9;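 on AC50: curve fitted both ways so AC50 may mark viability loss or gain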)
Summary of the method: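 Human H295R adrenal cells, prestimulated 48 h with 10 uM forskolin, were exposed 48 h to chemicals in 0.1% DMSO. Viability was measured in the same wells by MTT (0.5 mg/ml, 4 h, 37 C), absorbance 570/650 nm, as percent of controls.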

Row | Structure (SMILES) | outcome | AC50
1 | CC[C@H]1CC[C@H](NCc2cc3c(cc2OC)[C@H]2C[C@H]2C(=O)N3C)[C@H](c2ccccc2)N1 | inactive | –
2 | CCOC(=O)c1ccc(C2CCC(NC[C@H](O)COc3ccc(O)c(NS(C)(=O)=O)c3)CC2)cc1 (some centres not stated) | inactive | –
3 | O=c1[nH]c2ccc(S(=O)CCN3CCC(Cc4ccc(F)cc4)CC3)cc2o1 (configuration not stated) | inactive | –
4 | CC(C)CC(C)(O)C#CC(C)(O)CC(C)C (configuration not stated) | inactive | –
5 | CCCCCCCCCCCCCCCO | – | 0.0667 µM (active)
6 | CC1=CC(=O)CC(C)(C)C1 | inactive | –

tested on: not listed separately; assay: Tanguay_ZF_120hpf_ActivityScore_legacy: (Legacy) Oregon State University Tanguay Lab 120 Hour Post-fertilization zebrafish Assay Score for Activity (AID 2283742);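 on AC50: dechorionated Tropical 5D wild-type zebrafish embryos held singly per well; static exposure from 6 hpf until 120 hpf at 28 °C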
Summary of the method: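 Dechorionated Tropical 5D embryos, one per well from 6 hpf, statically exposed to 120 hpf at 28 °C in 0.64% DMSO. Mortality and malformations scored binary by brightfield microscopy; activity score combines 18 endpoints, fitted positively versus DMSO.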

Row | Structure (SMILES) | AC50 | outcome
7 | CCCCCCc1ccc(O)cc1O | 43.8 µM (active) | –
8 | CN(C)c1ccc(N=NS(=O)(=O)O)cc1 | – | inactive
9 | CCCCC(CC)COC(=O)CCCCCCCCC(=O)OCC(CC)CCCC (configuration not stated) | – | inactive
10 | CCc1cc(SCc2sc(-c3ccc(C(F)(F)F)cc3)nc2CN2CCN(c3ccc(OC)cc3)CC2)ccc1OCC(=O)O | 61.5 µM (active) | –
11 | O=C(OC[C@H]1O[C@@H](OC(=O)c2cc(O)c(O)c(OC(=O)c3cc(O)c(O)c(O)c3)c2)[C@H](OC(=O)c2cc(O)c(O)c(OC(=O)c3cc(O)c(O)c(O)c3)c2)[C@@H](OC(=O)c2cc(O)c(O)c(OC(=O)c3cc(O)c(O)c(O)c3)c2)[C@@H]1OC(=O)c1cc(O)c(O)c(OC(=O)c2cc(O)c(O)c(O)c2)c1)c1cc(O)c(O)c(OC(=O)c2cc(O)c(O)c(O)c2)c1 | – | inactive
12 | Cn1c(=O)c2c(ncn2C)n(C)c1=O | – | inactive
13 | CNCc1ccc(NC(=O)c2c[nH]c3c2C(=O)CCC3)cc1 | – | inactive
14 | O=C(CCCCCCCCc1cccnc1)N1CCC(C=C(c2ccccc2)c2ccccc2)CC1 | – | inactive
15 | CC[C@H]1CC[C@H](NCc2cc3c(cc2OC)[C@H]2C[C@H]2C(=O)N3C)[C@H](c2ccccc2)N1 | – | inactive
16 | CC/C(=C\C(=N/O)C(N)=O)C(C)[N+](=O)[O-] (configuration not stated) | – | inactive
17 | O=c1n(CC2CO2)c(=O)n(CC2CO2)c(=O)n1CC1CO1 (configuration not stated) | – | inactive
18 | CC(C)CCCCCCCOC(=O)CCCCC(=O)OCCCCCCCC(C)C | – | inactive
19 | CC(=O)OCCC(C)C | – | inactive
20 | CCOC(=O)c1ccc(C2CCC(NC[C@H](O)COc3ccc(O)c(NS(C)(=O)=O)c3)CC2)cc1 (some centres not stated) | – | inactive
21 | O=c1[nH]c2ccc(S(=O)CCN3CCC(Cc4ccc(F)cc4)CC3)cc2o1 (configuration not stated) | – | inactive
22 | O=C1CCC(N2C(=O)c3ccccc3C2=O)C(=O)N1 (configuration not stated) | – | inactive
23 | Cn1cnc([N+](=O)[O-])c1Sc1ncnc2nc[nH]c12 | – | inactive
24 | CC(C)=CCCC(C)=CC=O | – | inactive
25 | CC(C)CC(C)(O)C#CC(C)(O)CC(C)C (configuration not stated) | – | inactive
26 | Cc1[nH]cnc1C[C@H]1CCc2c(C)c3ccccc3n2C1=O | – | inactive
27 | CCOC(=O)CC(CC(=O)OCC)(OC(C)=O)C(=O)OCC | – | inactive
28 | COC(=O)CC(=O)OC | – | inactive
29 | CC1(C)C(=O)N(Br)C(=O)N1Br | – | inactive
30 | CCCCCCCCCCCCCCCO | – | inactive
31 | CC1=CC(=O)CC(C)(C)C1 | – | inactive
32 | NC(=O)NO | – | inactive
33 | CCCN(C1CCN(C(=O)C2CCNCC2)CC1)[C@@H]1CCc2ccc(OC)cc2C1 | – | inactive
34 | CCN(C(=O)c1cc(C)cc(OC[C@H](C)Nc2ccncc2)c1)C(C)C | – | inactive
35 | CCOC(=O)COc1ccc2c(c1)CC(NCC(O)c1cccc(Cl)c1)CC2 (configuration not stated) | 30 µM (active) | –

molecular target: Luciferin 4-monooxygenase (Photinus pyralis) (UniProt P08659); assay: CCTE_Simmons_QuantiLum_inhib_2: CCTE's Firefly Luciferase Inhibition Assay, Simmons Lab (AID 2283767);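 on AC50: potency for inhibitors that lower luciferase luminescence relative to DMSO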
Sequence (P08659 whole entry, looked up): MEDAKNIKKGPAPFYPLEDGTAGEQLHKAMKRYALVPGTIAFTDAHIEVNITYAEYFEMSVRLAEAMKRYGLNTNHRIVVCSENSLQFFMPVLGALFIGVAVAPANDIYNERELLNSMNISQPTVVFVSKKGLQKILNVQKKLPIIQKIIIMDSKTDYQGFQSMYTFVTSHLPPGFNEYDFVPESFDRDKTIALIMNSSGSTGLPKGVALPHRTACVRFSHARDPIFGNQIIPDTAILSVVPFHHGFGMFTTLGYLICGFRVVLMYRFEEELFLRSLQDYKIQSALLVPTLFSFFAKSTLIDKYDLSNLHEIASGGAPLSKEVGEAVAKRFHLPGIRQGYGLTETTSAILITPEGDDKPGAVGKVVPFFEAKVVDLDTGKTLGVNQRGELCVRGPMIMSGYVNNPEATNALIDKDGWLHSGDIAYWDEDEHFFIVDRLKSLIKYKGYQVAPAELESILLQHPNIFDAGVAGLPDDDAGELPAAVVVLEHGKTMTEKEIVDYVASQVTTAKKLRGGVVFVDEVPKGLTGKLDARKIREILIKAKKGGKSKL
Summary of the method: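 Counter-screen for nonspecific enzyme inhibition: purified firefly luciferase incubated 30 min at 37C with chemicals up to 87.5 uM final, then luminescence measured after luciferin/dATP injection; activity fitted against DMSO baseline.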

Row | Structure (SMILES) | outcome | AC50
36 | CCCCCCc1ccc(O)cc1O | inactive | –
37 | CN(C)c1ccc(N=NS(=O)(=O)O)cc1 | inactive | –
38 | O=C(OC[C@H]1O[C@@H](OC(=O)c2cc(O)c(O)c(OC(=O)c3cc(O)c(O)c(O)c3)c2)[C@H](OC(=O)c2cc(O)c(O)c(OC(=O)c3cc(O)c(O)c(O)c3)c2)[C@@H](OC(=O)c2cc(O)c(O)c(OC(=O)c3cc(O)c(O)c(O)c3)c2)[C@@H]1OC(=O)c1cc(O)c(O)c(OC(=O)c2cc(O)c(O)c(O)c2)c1)c1cc(O)c(O)c(OC(=O)c2cc(O)c(O)c(O)c2)c1 | – | 21.6 µM (active)
39 | O=C(CCCCCCCCc1cccnc1)N1CCC(C=C(c2ccccc2)c2ccccc2)CC1 | inactive | –
40 | CC/C(=C\C(=N/O)C(N)=O)C(C)[N+](=O)[O-] (configuration not stated) | inactive | –
41 | O=c1n(CC2CO2)c(=O)n(CC2CO2)c(=O)n1CC1CO1 (configuration not stated) | inactive | –
42 | CCOC(=O)c1ccc(C2CCC(NC[C@H](O)COc3ccc(O)c(NS(C)(=O)=O)c3)CC2)cc1 (some centres not stated) | inactive | –
43 | Cn1cnc([N+](=O)[O-])c1Sc1ncnc2nc[nH]c12 | inactive | –
44 | CC(C)=CCCC(C)=CC=O | inactive | –
45 | Cc1[nH]cnc1C[C@H]1CCc2c(C)c3ccccc3n2C1=O | inactive | –
46 | NC(=O)NO | inactive | –
47 | CCCN(C1CCN(C(=O)C2CCNCC2)CC1)[C@@H]1CCc2ccc(OC)cc2C1 | inactive | –
